High-throughput results: PubChem BioAssay, several laboratories
Sampled rows, rich in hits. Any-hit rate of the full collection: about 2.7%.
DNA FID counter = counter-screen for HCV NS3 helicase inhibitors: DNA intercalator displacement; hit rate 0.17% among 290,000; AID 1845; inhibition, % at 7.9 µM; DNA fluorescent intercalator displacement, fluorescence; in the data active = inhibition above about 37%;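 also: 0% = vehicle and 100% = reference compound; higher means more ethidium bromide displaced from hairpin DNA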
PREPL inhibitor = inhibitors of human prolyl oligopeptidase-like enzyme PREPL | Q4J6C6 | recombinant PREPL, fluorescence polarization activity-based probe | inhibition, % at 5.96 µM | hit rate 0.68% among 320,000 | AID 2751;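 also: 0% = enzyme with DMSO and 100% = wells lacking enzyme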
ANO1 block = blocks the mouse calcium-activated chloride channel TMEM16A; HEK293 TMEM16A/YFP iodide influx fluorescence, ionomycin; AID 588511; Q8BHY3; normalized B-score (activity score, 25-100; higher = stronger inhibition) at 10 µM; hit rate 1.2% among 310,000;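 active = ratio plate-corrected score three or more library SD toward inhibition, starting fluorescence score within five deviations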;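 also: score derived from kinetic fluorescence span divided by baseline fluorescence per well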
PP5 inh = blocks human protein phosphatase 5 activity; P53041; hit rate 0.18% among 320,000; inhibition, % at 6.7 µM; AID 1987; purified PP5c, OMFP substrate fluorescence;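 active = inhibition above the campaign's mean inhibition across all tested compounds plus 3 SD, cut at about 9.5% in these data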;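 also: 0% = DMSO only and 100% = 100 µM cantharidin control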
PP1 counter = counter-screen for PP5 inhibitors: inhibitors of human PP1-alpha | P62136 | purified PP1alpha, OMFP fluorescence | inhibition, % at 6.7 µM | hit rate 0.9% among 320,000 | AID 2235;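 active = inhibition above the mean inhibition of all tested compounds plus 3 SD, computed separately for each screening campaign, cut at about 15% in these data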
Target sequence (P62136 whole entry, looked up): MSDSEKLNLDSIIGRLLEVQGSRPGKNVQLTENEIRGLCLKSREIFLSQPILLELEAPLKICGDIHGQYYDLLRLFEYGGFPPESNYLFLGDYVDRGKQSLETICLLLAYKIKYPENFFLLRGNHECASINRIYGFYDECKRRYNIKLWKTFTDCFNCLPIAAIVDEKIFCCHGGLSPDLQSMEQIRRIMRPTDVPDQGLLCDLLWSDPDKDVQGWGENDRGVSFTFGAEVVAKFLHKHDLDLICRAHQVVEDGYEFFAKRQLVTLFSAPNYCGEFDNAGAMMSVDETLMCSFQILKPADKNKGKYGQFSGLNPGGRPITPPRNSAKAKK
TMEM16A act = activates or potentiates the mouse TMEM16A chloride channel; Q8BHY3; HEK293 TMEM16A/YFP-H148Q/I152L, iodide quench fluorescence; active compounds read low; B-score at 10 µM; hit rate 0.3% among 340,000; AID 623877;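 active = fluorescence-ratio B-score plate-corrected deviation score at least 3 library SD below zero, with starting fluorescence score within 5 deviations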;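 also: channel opened by trigger with iodide after compound preincubation; score built on the fluorescence ratio of max minus min over baseline; more negative score means more quench and so TMEM16A activation or potentiation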
PREPL confirm = human PREPL inhibition, confirmation; shares compounds with PREPL inhibitor; recombinant PREPL, fluorescence polarization activity probe; inhibition, % at 5.96 µM; hit rate 67% among 2,000;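 also: 0% = protein with DMSO and 100% = wells lacking protein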
An asterisk follows results filed as active; i = inactive; x = not tested or not shown; ! = a repeat was not active. Rule as the data show it, unless noted: active = inhibition above about 43%; inactive = the rest.

SMILES	DNA FID counter	PREPL inhibitor	ANO1 block	PP5 inh	PP1 counter	TMEM16A act	PREPL confirm
COc1cc(/C=N/NC(=O)c2cccnc2)ccc1OS(=O)(=O)c1cc(C)ccc1C	-17	-41	i	3	-2	i	x
O=C(CSCc1nc2ccccc2[nH]1)N1CCN(c2cccc(Cl)c2)CC1	-25	-8	i	4	0	i	x
CN(C)c1ccc(-n2cc3c(=O)n(C)c(=O)n(C)c3c2)cc1	-10	30	i	1	-1	i	x
Cc1nn(-c2ccc(Br)cc2)c(=O)c2ccccc12	-12	75*	i	2	-2	i	2
COc1ccc2cc1Oc1ccc(cc1)CC1c3c(cc(OC)c4c3Oc3cc5c(cc3O4)CCNC5C2)CCN1C (stereo not drawn)	81*	51*	i	4	1	i	52*
C#CCOCCOCCOCCNc1nc(N2CCN(C(=O)[C@H](CCCCN)n3cc([C@@H](N)CC(C)C)nn3)CC2)nc(N2CCN(C(=O)[C@H](Cc3cc4ccccc4[nH]3)n3cc([C@@H](N)Cc4ccc(O)cc4)nn3)CC2)n1	76*	49*	i	4	17*	i	52*
O=C(C[C@H]1C/C=C\C[C@@H](Cc2ccc(F)cc2)C(=O)OC[C@@H](Cc2c[nH]c3ccccc23)NC1=O)NCCO	x	45*	x	x	x	i	35
O=C(Oc1ccc2ccc(=O)oc2c1)c1cccs1	-4	45*	i	1	-1	i	60*
CCOc1ccccc1O[C@H](c1ccccc1)[C@H]1CNCCO1	x	44*	i	2	-3	i	43
O=C(O)/C=C/c1cn(Cc2ccccc2Cl)nc1-c1ccccc1	-36	4	i	2	2	i	x
CCOC(=O)c1c(NC(=O)/C=C\C(=O)O)sc(C)c1-c1ccccc1	-32	-4	i	-2	3	i	x
COc1cc(O)c(C(CCN2CCCC2)c2cc(OC)c(OC)c(OC)c2)c(OC)c1 (stereo not drawn)	x	45*	i	5	4	i	47*
CC(=O)c1sc2c(c1OC(=O)c1ccc(Cl)cc1)c(=O)n(-c1ccccc1)c(=S)n2-c1ccccc1	x	x	x	x	x	i	x
Cc1ccccc1-c1nc(CN2CCC(C(=O)N3CCN(c4ccccn4)CC3)CC2)c(C)o1	13	49*	i	2	-8	i	43
CN(C)CCCNc1cc(C(C)(C)C)nc2c(-c3ccccc3)cnn12	48*	67*	i	3	1	i	61*
O=C(NCc1ccncc1)C(=O)N/N=C/c1ccccc1OCc1ccccc1	-11	2	i	4	0	i	x
C#CCOCCOCCOCCNc1nc(N2CCN(C(=O)[C@H](CCC(=O)O)n3cc(C(N)CC(C)C)nn3)CC2)nc(N2CCN(C(=O)[C@H](Cc3ccc(O)cc3)n3cc(C(N)CC(C)C)nn3)CC2)n1 (stereo partly drawn)	12	2	i	-1	2	i	x
O=C(COC(=O)c1ccc2c(c1)OCCO2)NCCc1ccccc1	x	0	x	x	x	i	x
CCOc1ccc(Nc2nc(NCC3CCCO3)c3ccccc3n2)cc1 (stereo not drawn)	39*	59*	i	3	2	i	56*
O=C(c1ccccc1)c1coc2ccc(O)c(CN3CCOCC3)c12	2	43*	i	2	-3	i	44*
Cc1ccc2nc3c(cc(C(=O)NCCc4ccccc4)c(=N)n3CCN3CCOCC3)c(=O)n2c1	-16	45*	i	-2	0	i	42
Cc1ccccc1OCCC(=O)Nc1ccc(N2CCOCC2)cc1N1CCOCC1	x	43*	i	0	-4	i	43
CC(C)NS(=O)(=O)c1ccc(OCC(=O)Nc2ccc3c(c2)OCO3)c(Cl)c1	-20	-4	i	2	-2	i	x
CCOc1ccc(NCc2nc3ccccc3n2CCOc2ccccc2)cc1	-6	45*	i	2	6	i	45*
Cc1sc2ncnc(N/N=C/c3ccccc3O)c2c1C	-7	66*	i	5	7	i	65*
SMILES	DNA FID counter	PREPL inhibitor	ANO1 block	PP5 inh	PP1 counter	TMEM16A act	PREPL confirm
Cn1c(SCc2ccc(Br)cc2)nc2c(c1=O)SCC2	-3	47*	i	4	3	i	42
O=C(C[C@@H]1C/C=C\C[C@H](Cc2ccc(F)cc2)C(=O)OC[C@H]2CCCN2C1=O)N[C@H](CO)Cc1ccccc1	x	46*	x	x	x	i	43
Cc1cccc(OCC(=O)Nc2ccc(CN3CCOCC3)cc2)c1C	-1	28	i	3	-3	i	x
Cc1sc2ncnc(N/N=C/c3ccc(O)cc3)c2c1C	4	24	i	4	3	i	x
C[C@H](CO)N1C[C@H](C)[C@H](CN(C)Cc2ccccc2)Oc2c(NC(=O)Nc3ccc(F)cc3)cccc2C1=O	x	53*	x	x	x	i	55*
C[C@H](CO)N1C[C@H](C)[C@@H](CN(C)S(=O)(=O)c2ccc(F)cc2)Oc2ccc(NC(=O)Cc3ccccc3)cc2C1=O	x	21	x	x	x	i	x
Cc1nn(C)c(C)c1NC(=O)CSc1nc(-c2ccccc2F)nc2c1cnn2-c1ccccc1	x	x	x	x	x	i	x
Cc1cc(C(=O)COc2cccc3cccnc23)c(C)n1C	1	65*	i	-3	4	i	10
CC(C)NC(=S)NC(c1ccccc1)(c1ccccc1)c1ccccc1	-33	2	i	2	0	i	x
CC(=Nc1ccccc1)C1=C(O)C(Cc2ccccc2)NC1=O (stereo not drawn)	x	x	x	x	x	i	x
COc1cc(/C=C2/SC(=S)N(CC(=O)O)C2=O)ccc1OC(=O)c1cccs1	-29	59*	i	1	5	i	62*
O=c1cc2oc3cc(O)c(O)cc3c(-c3ccccc3O)c-2cc1O	-68	x	x	x	x	i	x
O=C(COc1ccccc1C(=O)O)Nc1cccc2ccccc12	x	12	x	x	x	i	x
Cc1ccsc1/C=N/Nc1nc2ccccc2s1	-3	46*	i	1	1	i	55*
CC1CC(C)CN(C(=O)CN2C(=O)NC3(CCCCCCC3)C2=O)C1 (stereo not drawn)	x	11	x	2	-5	i	x
COc1cccc(OCCNS(=O)(=O)c2ccccc2[N+](=O)[O-])c1	x	-13	x	x	x	i	x
CC1(C)Cc2cccc(C(=O)NC3CCN(Cc4ccccc4)CC3)c2O1	-4	8	i	2	-4	i	x
Cc1nnc(N/N=C/c2cccc(C(F)(F)F)c2)n1N	-3	3	i	-1	-3	i	x
CN(CC(=O)Nc1ccccc1C(F)(F)F)C(=O)C1CCN(S(=O)(=O)c2ccc3c(c2)OCCO3)CC1	x	-3	i	0	-3	i	x
